Experiments:
Assay in all cases: PBM binding z-score (relative to random genomic background probes); higher = stronger binding; sequences stand for … in GC…GCGATTGACAGCGTAGAATGAAGG
[1] = test system: LXRa homodimer (NR concentration 270 nM)
Procedure, shortened: (§1)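 Ligand-free nuclear receptor dimers were bound for 1 h to custom Agilent 4×180K protein-binding microarrays. Detection used antibodies against each partner (one per run). Binding z-scores rest on regression-normalized fluorescence, with random background probes as the reference.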

[2] = test system: LXRb homodimer (NR concentration 270 nM)
Procedure, shortened: as §1

[3] = test system: PPARg:RXRa (NR concentration 180 nM, RXRa partner concentration 90 nM)
Procedure, shortened: as §1

[4] = test system: PPARg:RXRa 270nM:90nM, anti-RXR (NR concentration 270 nM, RXRa partner concentration 90 nM)
Procedure, shortened: as §1

[5] = test system: PPARg:RXRa 30nM:10nM, anti-RXR (NR concentration 30 nM, RXRa partner concentration 10 nM)
Procedure, shortened: as §1

[6] = test system: PPARg:RXRa 90nM:30nM, anti-RXR (NR concentration 90 nM, RXRa partner concentration 30 nM)
Procedure, shortened: as §1

[7] = test system: PPARg:RXRa DBDmut IVT, anti-RXR (DBD mutation: RXRa K156A/R161A, NR concentration 270 nM, RXRa partner concentration 90 nM)
Procedure, shortened: as §1

[8] = test system: PPARg:RXRa IVT, anti-PPARg (NR concentration 270 nM, RXRa partner concentration 90 nM)
Procedure, shortened: as §1

[9] = test system: PPARg DBDmut:RXRa IVT, anti-PPARg (DBD mutation: PPARg1 K132A/R137A, NR concentration 270 nM, RXRa partner concentration 90 nM)
Procedure, shortened: as §1

[10] = test system: PPARg DBDmut IVT, anti-PPARg (DBD mutation: PPARg1 K132A/R137A, NR concentration 270 nM)
Procedure, shortened: as §1

[11] = test system: PPARg homodimer (NR concentration 180 nM)
Procedure, shortened: as §1

[12] = test system: PXR homodimer (NR concentration 270 nM)
Procedure, shortened: as §1

[13] = test system: RARa homodimer (NR concentration 270 nM)
Procedure, shortened: as §1

[14] = test system: RARb homodimer (NR concentration 270 nM)
Procedure, shortened: as §1

[15] = test system: RARb:RXRa (NR concentration 270 nM, RXRa partner concentration 90 nM)
Procedure, shortened: as §1

[16] = test system: RARa:RXR (NR concentration 270 nM, RXRa partner concentration 90 nM)
Procedure, shortened: as §1

[17] = test system: PXR:RXRa (NR concentration 270 nM, RXRa partner concentration 90 nM)
Procedure, shortened: as §1

| Sequence | PBM binding z-score [1] | PBM binding z-score [2] | PBM binding z-score [3] | PBM binding z-score [4] | PBM binding z-score [5] | PBM binding z-score [6] | PBM binding z-score [7] | PBM binding z-score [8] | PBM binding z-score [9] | PBM binding z-score [10] | PBM binding z-score [11] | PBM binding z-score [12] | PBM binding z-score [13] | PBM binding z-score [14] | PBM binding z-score [15] | PBM binding z-score [16] | PBM binding z-score [17] |
| --- | --- | --- | --- | --- | --- | --- | --- | --- | --- | --- | --- | --- | --- | --- | --- | --- | --- |
| CAAACAAGGTCACGAAAGGTCAAAGTCGAATGAC | 8.69 | 3.83 | 9.38 | 8.37 | 5.8 | 7.95 | 5.71 | 7.11 | 3.1 | 3.53 | 8.44 | 7.51 | 5.3 | 6.14 |  |  |  |
| TATACGGGGTCAAAGGCCAGAGTACGAATGTCGA | 4.73 | 5.42 |  | 9.09 | 7.56 | 9.05 | 4.38 | 6.45 | 4.68 | 3.02 | 3.58 | 1.98 | 1.66 | 4.34 | 5.29 |  |  |
| CAAACGAGGTCACAGAGGTCAAAGTCCGTGCGTA | 8.64 | 3.01 | 9.94 | 8.76 | 6.47 | 8.53 | 6.82 | 7.63 | 3.35 | 5.12 | 7.88 | 15.3 | 5.39 | 5.83 |  |  |  |
| CTACCAAGGTCAACAAGGTCGTTGATTACTATTC | 3.79 | 1.23 | 5.57 | 6.01 | 2.68 | 4.51 | 4.52 | 4.74 | 1.26 | 1.4 | 4.44 | 12.6 | 3.35 | 5.25 |  | 6.63 |  |
| ACTCGGAGGTCAAAGGTCAGAGCTACGCCAGTGA | 5.1 | 2.98 |  | 9.47 | 9.38 | 10.2 | 4.46 | 6.2 | 2.13 | 2.31 | 6.27 | 1.87 | 3.86 | 5.48 |  |  |  |
| ATCGAAAGGTCATGAGGTGAGTATACAGAAAGGC | 4.02 | 2.52 | 9.07 | 7.95 | 5.41 | 7.18 | 4.25 | 5.59 | 2.8 | 3 | 4.69 | 0.933 | 3.7 | 5.04 |  |  | 5.71 |
| CAAACGAGGTCAAGGTCAAAGTCGGTTTGTGCCA | 4.79 | 2.41 | 9.01 | 7.98 | 5.75 | 7.37 | 6.4 | 7.3 | 3.16 | 1.96 | 4.15 | 4.12 | 2.66 | 5.54 |  |  |  |
| CCTTAGGGGTCACTCCAGGTTATAGCATCGGAGT | 3.9 | 1.26 | 7.77 | 7.74 | 4.31 | 6.51 | 3.7 | 5.37 | 2.85 | 0.901 | 3.42 | 0.789 | 1.3 | 4.71 | 5.36 |  |  |
| CGTCAAAGGTCAACTAAGGTAACGTAAAGCACGC | 3.42 | 4.64 | 9.18 | 8.77 | 6.39 | 8.42 | 5.01 | 5.93 | 1.03 | 0.957 | 4.87 | 1.59 | 3.77 | 5.33 |  | 6.58 |  |
| TCTAGTAGGTCAAAGGTCACACACTCGAAATGCG | 5.52 | 2.6 |  | 11.6 | 13 | 14.2 | 8.19 | 9.26 | 6.06 | 3.11 | 7.45 | 2.56 | 5.05 | 5.5 |  |  |  |
| GCTTACGGGTCAAAGGTCATAGCATGAATAGAAT | 4.02 | 1.77 |  | 10.4 | 12.9 | 12.5 | 5.72 | 7.02 | 2.05 | 1.67 | 4.66 | 1.47 | 2.21 | 5.12 |  |  |  |
| AGTCAAAGGTCATCTAGGTAACGTAAGATATGCT | 4.61 | 5.04 |  | 8.23 | 6.82 | 8.3 | 4.12 | 6.77 | 2.25 | 1.94 | 3.75 | 1.34 | 2.2 | 5.29 |  | 6.03 | 5.44 |
| TGTCAAAGTTCAAAGGTCACGTAAGTATCCACAC | 7.63 | 3.24 |  | 9.52 | 7.66 | 10.2 | 1.46 | 6.64 | 4.45 | 3.14 | 6.73 | 5.82 | 5.52 | 5.93 |  |  |  |
| GCTTAGGGGTCAAAGGTTATAGCATGAATAGAAT | 1.95 | 2.82 | 11.8 | 9.66 | 9.13 | 10.2 | 5.79 | 6.52 | 3.02 | 2.44 | 2.86 | 1.2 | 1.8 | 4.64 |  |  |  |
| TGTCAAAGGTCAAAGGTAACGTAAGTATCCACAC | 4.19 | 4.32 |  | 9.9 | 8.47 | 10.5 | 4.01 | 7.56 | 5.45 | 6.39 | 5.28 | 1.31 | 3.71 | 5.11 |  |  |  |
| ACTTAGGGGTCAACGAGGTTATAGCACGCGTATA | 2.91 | 2.35 | 9.33 | 8.62 | 6.08 | 8.5 | 5.4 | 5.93 | 2.39 | 2.86 | 3.01 | 9.1 | 2.38 | 5.02 |  |  |  |
| TATACAGGGTCAAAGGTCAGAGTACGAATGTCGA | 4.72 | 3.86 |  | 9.79 | 9.88 | 10.9 | 3.73 | 6.32 | 2.47 | 1.85 | 2.64 | 1.68 | 2.73 | 5.41 |  |  |  |
| CGTCAAAGGTCAAAGGTCAGTGAAGAGATGACGG | 5.49 | 4.46 | 11.4 | 9.58 | 9.03 | 10.4 | 5.34 | 6.51 | 2.46 | 1.92 | 4.68 | 1.83 | 3.92 | 6.09 |  | 9.15 | 7.37 |
| CTCGAAAGGTCATGCTCAGGTGAGTATACCAAAC | 3.89 | 2.44 | 7.63 | 8.05 | 4.38 | 6.89 | 4.16 | 4.89 | 1.38 | 0.849 | 3.71 | 0.752 | 2.27 | 5.14 |  | 6.85 | 5.91 |
| ATCGAAAGGTCAACGAGGTGAGTATACACCGTTT | 4.35 | 3.41 | 8.38 | 7.87 | 5.13 | 7.2 | 3.84 | 5.68 | 2.78 | 3.38 | 5.17 | 5.16 | 3.85 | 5.51 |  | 6.61 | 6 |
| CGTTCAAGGTCAAAGGTCAGTGAAGAGATGACGG | 4.39 | 2.52 |  | 9.86 | 11.2 | 11.5 | 5.39 | 6.57 | 2.57 | 1.79 | 6.36 | 3.57 | 5.48 | 5.42 | 5.89 | 8.99 | 7.19 |
| CAAAATAGGTCAAAGGTCAAAGTCGAGCCAACCA | 6.17 | 3.52 | 13.7 | 11.5 | 12.6 | 13.3 | 8.15 | 8.59 | 3.03 | 1.57 | 4.96 | 2.02 | 3.71 | 5.5 |  | 9.14 | 7.32 |
| ATCGAAAGGTCAAGGTGAGTATAGAGAAAGGGAA | 2.78 | 3.58 | 8.08 | 7.77 | 5.24 | 7.07 | 3.34 | 5.43 | 2.02 | 1.2 | 4.09 | 1.19 | 2.51 | 5.32 |  | 5.85 | 5.13 |
| AATACGGGGTCATCGTAGGCCAGAGTACGCACAG | 4.62 | 2.94 | 9.53 | 8.49 | 6.12 | 7.88 | 4.48 | 5.98 | 1.67 | 2.1 | 3.3 | 1.94 | 1.73 | 4.48 | 5.09 |  |  |
| CGTCAAAGTTCAACTAAGGTCACGTAAAGCACGC | 8.57 | 2.98 | 6.26 | 6.88 | 3.49 | 5.51 | 1.14 | 3.7 | 0.74 | 1.77 | 6.25 | 12.2 | 3.25 | 6.11 |  |  |  |
| CCTTAGGGGTCAAGGTTATAGCACGGGTGGTACG | 1.33 | 1.15 | 8.58 | 7.98 | 5.01 | 7.42 | 3.07 | 5.19 | 1.1 | 0.837 | 4.4 | 1.1 | 2.38 | 5.11 |  |  | 6.23 |
| CGTCAAAGGTCAAGGTCAGTGAAAGAGACTCGAA | 3.09 | 3.05 |  | 8.78 | 6.2 | 8.38 | 4.74 | 6.36 | 3.41 | 4.07 | 6.26 | 1.8 | 4.06 | 5.34 |  | 6.98 | 6.26 |
| TCTCGGAGGTCACGAAAGGTCAGAGCTCGACATC | 6.78 | 2.06 | 8.27 | 7.76 | 5.31 | 7.09 | 4.43 | 6.3 | 1.39 | 2.35 | 6.9 | 3.6 | 5.11 | 6.12 |  |  |  |
| CAAACGAGGTCAAGAGGTCAAAGTCCGCTTCCCG | 7.48 | 2.92 | 9.67 | 7.84 | 5.59 | 7.61 | 6.04 | 7.14 | 1.86 | 1.69 | 5.31 | 6.05 | 2.73 | 6.42 |  | 8.32 |  |

Reference: the supplement of paper PMC6555819
